# Laboratory results published in the supplement of paper PMC8728848.
# About 410 targets per protein were measured; listed, in parts, are those with the strongest signals and a random draw of the rest.
# B1: NanH (Corynebacterium diphtheriae), C6JSW6 (protein)
# chain: MYSSNRTYSRAILGLSAVLTLSFTSLVAPVNAEEPETVVPATAELEGEVAATLPSAETGLLDAAPPKPVARGAAGDLQLPAVNEKEVFEEGRVIRAPEPDQSRCYRIPALVTAKNGDLLLAFDNRYGGGDGAKTWCRDAPYENMKRINRQNMQTDIQLYRSVDNGQSFEDFGYIAQGTADVRELSYTDPALVTDRTTGKIFAFFVRAYDYRVGQSSAGFNEGDVEAEIQKRDVQDTVVVESLDGGQTWGNMRLLSALTAKVSSISTGDTIFDGRGRFVTSGAGIQLQYGEHAGRLIVPISVDIDPKDSAKFINLAIYSDDHGQTWQAGIGTAGGAGFSGDVSKIVELSDGRLMMSSKDNDKPRWVSYSEDQGENWSTPKRKIIAPPQHPEKHNTGINVGLIRAYPNAPENSAAARVLLYSAPIDQRYSHKHTEDGRNNGWVMGSCDDGKTWSFGRQIEKNRFQYSSMTVMSDGNIGMVYESGDFSTGMNLKFAKFNMAWLGADCHSNEALGLTGDIDKEIVEAQEKAAEATKEAQEAAEKVQKLTEELAAARKENDELKNQVKGFKEAVGDLANEAEDLADKVFKLETAVTEAKEKATVAEKAASDAVTQLQKAESIAEEQKAKAESAAAEAQALREKLERLEGSILTVKENPEAEEIADLSSTAKDAADAARRAATDANGALSGQKQDEEKPAMGLMGILKVLAGIIPLVAIIATIFQTFRLPFNIPGMR
# Assays:
# Assay in all cases: glycan array binding signal (z-score within array); higher = stronger binding
# Settings in all cases: glycan notation: IUPAC condensed, linker removed
# Neu5Ac(a2-3)Gal = target: Neu5Ac(a2-3)Gal
# Outline: (§1)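 The binding signal is a Z-score computed within each array and averaged over linkers. Arrays of the same protein sequence at different concentrations or buffers were also averaged together. Data originate from 3228 arrays in the Consortium for Functional Glycomics database, kept only where the protein sequence was available.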
# [1] = target: Neu5Ac(a2-3)Gal(b1-3)GalNAc6S
# Outline: as §1
# [2] = target: Neu5Ac(a2-3)Gal(b1-4)GlcNAc(b1-2)Man(a1-3)[GlcNAc(b1-2)Man(b1-4)GlcNAc(b1-2)Man(a1-6)]Man(b1-4)GlcNAc(b1-4)GlcNAc
# Outline: as §1
# [3] = target: Neu5Ac(a2-3)Gal6S(b1-4)GlcNAc
# Outline: as §1
# [4] = target: Neu5Ac(a2-6)Gal(b1-4)GlcNAc(b1-2)Man(a1-3)[GlcNAc(b1-2)Man(a1-6)]Man(b1-4)GlcNAc(b1-4)GlcNAc
# Outline: as §1
# [5] = target: Neu5Ac(a2-6)Gal(b1-4)GlcNAc(b1-2)Man(a1-3)[Man(a1-6)]Man(b1-4)GlcNAc(b1-4)GlcNAc
# Outline: as §1
# [6] = target: Neu5Gc(a2-3)Gal(b1-4)GlcNAc
# Outline: as §1
# Neu5Gc(a2-6)GalNAc = target: Neu5Gc(a2-6)GalNAc
# Outline: as §1
binder,measurement,setting,value
B1,glycan array binding signal (z-score),Neu5Ac(a2-3)Gal,0.353
same,glycan array binding signal (z-score),[1],1.83
same,glycan array binding signal (z-score),[2],0.603
same,glycan array binding signal (z-score),[3],-1.04
same,glycan array binding signal (z-score),[4],0.122
same,glycan array binding signal (z-score),[5],-0.077
same,glycan array binding signal (z-score),[6],-0.068
same,glycan array binding signal (z-score),Neu5Gc(a2-6)GalNAc,0.15
